# “And” between values parts separate entries of the source, which are not always exact repeats. Equal values may be shown once. For part of these data: Results with a measured potency or affinity are listed apart.
# Legend:
# Set-up in all cases: scale not given: direction of the effect not stated beside the values
# [1] = target: Protein translocase subunit SecA (Escherichia coli (strain K12)) (UniProt P10408); assay: Assay to Identify E. coli SecA ATPase Inhibitors; assay type: functional; conditions: 30 µM
# [2] = target: T1, Ubiquitin-activating enzyme e1, putative (Leishmania donovani (strain BPK282A1)) (UniProt E9BSI1); assay: Leishmania donovani Ubiquitin Activating Enzyme (LdE1); assay type: functional; conditions: 30 µM
# T1 sequence (whole entry): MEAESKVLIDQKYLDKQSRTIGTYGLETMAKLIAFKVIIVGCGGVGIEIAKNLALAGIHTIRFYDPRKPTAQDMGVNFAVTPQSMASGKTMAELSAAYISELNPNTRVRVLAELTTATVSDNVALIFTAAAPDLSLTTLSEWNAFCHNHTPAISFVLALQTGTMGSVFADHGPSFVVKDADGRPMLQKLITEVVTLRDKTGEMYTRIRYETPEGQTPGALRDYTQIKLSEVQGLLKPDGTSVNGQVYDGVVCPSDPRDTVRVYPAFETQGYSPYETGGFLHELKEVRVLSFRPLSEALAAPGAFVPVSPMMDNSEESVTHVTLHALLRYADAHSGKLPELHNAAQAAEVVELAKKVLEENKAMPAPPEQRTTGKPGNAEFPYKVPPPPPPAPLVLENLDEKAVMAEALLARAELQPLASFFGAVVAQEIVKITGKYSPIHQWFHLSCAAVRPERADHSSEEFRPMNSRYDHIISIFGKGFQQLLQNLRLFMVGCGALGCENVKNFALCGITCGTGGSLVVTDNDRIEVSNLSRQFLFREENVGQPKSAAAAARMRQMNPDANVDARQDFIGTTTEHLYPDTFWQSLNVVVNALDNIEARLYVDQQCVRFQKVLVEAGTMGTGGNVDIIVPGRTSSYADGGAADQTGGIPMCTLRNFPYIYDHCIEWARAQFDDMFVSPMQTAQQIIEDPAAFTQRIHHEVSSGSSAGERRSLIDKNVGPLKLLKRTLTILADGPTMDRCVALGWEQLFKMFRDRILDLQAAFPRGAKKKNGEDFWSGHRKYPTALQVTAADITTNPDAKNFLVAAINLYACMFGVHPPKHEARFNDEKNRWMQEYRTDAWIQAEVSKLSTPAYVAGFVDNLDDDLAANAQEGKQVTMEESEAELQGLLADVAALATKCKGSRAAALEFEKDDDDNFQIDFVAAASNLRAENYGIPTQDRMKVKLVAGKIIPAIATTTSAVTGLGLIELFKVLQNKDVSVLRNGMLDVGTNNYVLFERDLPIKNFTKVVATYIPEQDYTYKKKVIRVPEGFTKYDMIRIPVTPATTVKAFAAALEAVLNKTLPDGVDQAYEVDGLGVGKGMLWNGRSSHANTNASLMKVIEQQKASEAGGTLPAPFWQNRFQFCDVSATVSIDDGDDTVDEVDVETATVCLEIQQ
# [3] = target: AMP-activated protein kinase, AMPK (Homo sapiens) (UniProt P54646+O43741+P54619+Q9UGJ0+Q9Y478+Q13131+Q9UGI9); assay: AMP-dependent Kinase enzyme assay. An in vitro enzyme assay that detects ADP turnover that is directly proportional to AMPK activity. This uses naive AMPK that is activated during the assay with MK-8722; assay type: functional; conditions: 30 µM
# [4] = target: Sialic acid-binding Ig-like lectin 9 (Homo sapiens) (UniProt Q9Y336); assay: Hs-Siglec9 ALPHAscreen SOP 20170721; conditions: 10 µM
# Trypanosoma cruzi = assay: Trypanosoma cruzi phosphomannomutase and mannose-1-phosphate guanylyltransferase assay; assay type: functional; conditions: 10 µM
# [5] = target: T2, Arginase-2, mitochondrial (Homo sapiens) (UniProt P78540); assay: in vitro enzyme assay to detect the production of urea directly proportional to the activity of Arginase II; assay type: functional; also: in the data most compounds retested in dose-response had high values
# T2 sequence (whole entry): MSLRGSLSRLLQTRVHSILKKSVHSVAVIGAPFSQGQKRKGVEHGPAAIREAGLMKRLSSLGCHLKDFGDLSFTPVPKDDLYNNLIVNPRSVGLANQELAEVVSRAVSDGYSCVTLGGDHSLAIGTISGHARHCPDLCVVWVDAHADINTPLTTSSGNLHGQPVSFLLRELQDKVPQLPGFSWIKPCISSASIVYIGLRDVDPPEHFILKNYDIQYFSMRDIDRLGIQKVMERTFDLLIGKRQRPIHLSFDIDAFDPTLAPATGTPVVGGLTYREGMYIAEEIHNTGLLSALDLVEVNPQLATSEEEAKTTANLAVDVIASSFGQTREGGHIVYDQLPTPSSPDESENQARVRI
# [6] = target: T3, Proteasome subunit beta (Trypanosoma cruzi) (UniProt O96673); assay: Trypanosoma cruzi proteasome chymotrypsin-like activity (TcProtChymo) assay.; also: in the data most compounds retested in dose-response had high values; assay type: functional; conditions: 9.37 µM
# T3 sequence (whole entry): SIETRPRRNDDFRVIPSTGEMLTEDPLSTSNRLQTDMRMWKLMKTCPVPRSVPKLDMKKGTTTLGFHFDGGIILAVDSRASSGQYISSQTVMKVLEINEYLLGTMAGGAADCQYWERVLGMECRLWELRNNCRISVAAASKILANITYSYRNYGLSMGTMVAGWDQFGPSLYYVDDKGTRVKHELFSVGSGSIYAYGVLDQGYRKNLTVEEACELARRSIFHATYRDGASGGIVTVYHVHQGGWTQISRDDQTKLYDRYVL
# N/A = assay: Trypanosoma cruzi proteasome luciferase counter-screen; assay type: functional; conditions: 9.37 µM
# Homo sapiens = organism: Homo sapiens; assay: To identify inhibition of the IFN signalling (Jak-Stat) pathway via expression of an eGFP reporter gene under the control of an IFN-stimulated response element (ISRE) containing MxA promoter.; assay type: functional; conditions: 30 µM
# [7] = target: T4, Tyrosyl-tRNA synthetase, putative (Trypanosoma cruzi (strain CL Brener)) (UniProt Q4DSP6); assay: Trypanosoma cruzi tyrosyl tRNA synthetase (TcYRS) _High Tyrosine SOP; assay type: functional; conditions: 30 µM; also: in the data most compounds retested in dose-response had high values
# T4 sequence (whole entry): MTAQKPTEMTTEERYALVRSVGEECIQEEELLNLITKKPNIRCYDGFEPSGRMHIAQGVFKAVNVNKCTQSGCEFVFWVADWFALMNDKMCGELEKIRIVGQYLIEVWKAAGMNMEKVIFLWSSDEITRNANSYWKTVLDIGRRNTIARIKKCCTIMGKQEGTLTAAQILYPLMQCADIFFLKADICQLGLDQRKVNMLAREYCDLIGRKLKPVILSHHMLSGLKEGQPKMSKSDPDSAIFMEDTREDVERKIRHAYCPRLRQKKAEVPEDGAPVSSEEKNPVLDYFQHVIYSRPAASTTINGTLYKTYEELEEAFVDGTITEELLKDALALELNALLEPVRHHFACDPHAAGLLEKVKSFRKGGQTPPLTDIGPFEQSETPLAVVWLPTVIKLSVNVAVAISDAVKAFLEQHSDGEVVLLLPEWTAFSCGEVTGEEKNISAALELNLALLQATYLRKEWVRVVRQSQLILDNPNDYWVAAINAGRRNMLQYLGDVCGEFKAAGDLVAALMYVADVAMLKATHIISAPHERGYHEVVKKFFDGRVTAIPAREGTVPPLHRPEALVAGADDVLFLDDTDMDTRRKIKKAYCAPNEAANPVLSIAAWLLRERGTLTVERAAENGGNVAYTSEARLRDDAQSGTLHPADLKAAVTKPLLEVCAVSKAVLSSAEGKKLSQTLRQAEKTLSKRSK
# [8] = target: T4, Tyrosyl-tRNA synthetase, putative (Trypanosoma cruzi (strain CL Brener)); assay: Trypanosoma cruzi tyrosyl tRNA synthetase (TcYRS) SOP; assay type: functional; conditions: 30 µM
# [9] = target: Chromo domain-containing protein 1 (Saccharomyces cerevisiae (strain ATCC 204508 / S288c) (Baker's yeast)) (UniProt P32657); assay: ScCHD-1 Enzyme Inhibition Assay; assay type: functional; conditions: 30 µM; also: in the data most compounds retested in dose-response had high values
# Sequence of Chromo domain-containing protein 1 (Saccharomyces cerevisiae (strain ATCC 204508 / S288c) (Baker's yeast)) (P32657 whole entry, the tested form may be a part): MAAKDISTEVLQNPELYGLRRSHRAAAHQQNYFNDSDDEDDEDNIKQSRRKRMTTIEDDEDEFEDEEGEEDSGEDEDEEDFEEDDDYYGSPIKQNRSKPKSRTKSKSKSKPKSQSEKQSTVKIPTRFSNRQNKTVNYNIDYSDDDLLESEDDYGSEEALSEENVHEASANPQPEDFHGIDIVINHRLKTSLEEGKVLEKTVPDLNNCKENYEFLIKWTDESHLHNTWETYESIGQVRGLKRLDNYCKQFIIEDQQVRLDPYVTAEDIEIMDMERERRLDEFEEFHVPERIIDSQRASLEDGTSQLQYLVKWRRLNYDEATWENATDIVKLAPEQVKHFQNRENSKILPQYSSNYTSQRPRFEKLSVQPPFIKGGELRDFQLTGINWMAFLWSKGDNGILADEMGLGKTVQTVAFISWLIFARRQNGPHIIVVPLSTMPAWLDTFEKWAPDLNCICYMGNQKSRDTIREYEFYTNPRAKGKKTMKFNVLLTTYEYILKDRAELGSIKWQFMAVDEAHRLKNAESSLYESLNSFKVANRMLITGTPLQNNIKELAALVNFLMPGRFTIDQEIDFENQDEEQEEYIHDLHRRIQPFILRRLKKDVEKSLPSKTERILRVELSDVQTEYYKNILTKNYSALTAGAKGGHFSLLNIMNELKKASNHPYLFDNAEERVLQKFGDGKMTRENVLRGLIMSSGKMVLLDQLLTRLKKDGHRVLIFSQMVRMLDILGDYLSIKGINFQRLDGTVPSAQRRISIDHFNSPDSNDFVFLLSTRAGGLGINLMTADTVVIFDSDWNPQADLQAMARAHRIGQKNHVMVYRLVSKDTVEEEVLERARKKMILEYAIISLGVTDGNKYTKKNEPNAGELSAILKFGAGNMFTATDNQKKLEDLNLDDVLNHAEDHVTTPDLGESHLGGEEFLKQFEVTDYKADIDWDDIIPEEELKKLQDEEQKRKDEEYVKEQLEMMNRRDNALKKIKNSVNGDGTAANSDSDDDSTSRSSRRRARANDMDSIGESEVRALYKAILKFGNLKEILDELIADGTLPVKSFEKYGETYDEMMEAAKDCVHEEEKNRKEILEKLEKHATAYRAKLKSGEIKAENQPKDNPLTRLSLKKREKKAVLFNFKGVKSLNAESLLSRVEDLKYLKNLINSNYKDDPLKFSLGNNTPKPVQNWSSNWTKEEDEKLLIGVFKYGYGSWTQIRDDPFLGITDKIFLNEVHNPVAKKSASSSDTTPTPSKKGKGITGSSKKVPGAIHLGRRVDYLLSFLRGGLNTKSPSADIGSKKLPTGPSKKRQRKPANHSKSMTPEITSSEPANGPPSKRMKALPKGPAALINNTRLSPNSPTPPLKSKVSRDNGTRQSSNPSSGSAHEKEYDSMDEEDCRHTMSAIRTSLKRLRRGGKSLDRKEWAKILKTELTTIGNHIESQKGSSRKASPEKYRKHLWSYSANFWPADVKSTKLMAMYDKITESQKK
# Sequence of Protein translocase subunit SecA (Escherichia coli (strain K12)) (P10408 whole entry): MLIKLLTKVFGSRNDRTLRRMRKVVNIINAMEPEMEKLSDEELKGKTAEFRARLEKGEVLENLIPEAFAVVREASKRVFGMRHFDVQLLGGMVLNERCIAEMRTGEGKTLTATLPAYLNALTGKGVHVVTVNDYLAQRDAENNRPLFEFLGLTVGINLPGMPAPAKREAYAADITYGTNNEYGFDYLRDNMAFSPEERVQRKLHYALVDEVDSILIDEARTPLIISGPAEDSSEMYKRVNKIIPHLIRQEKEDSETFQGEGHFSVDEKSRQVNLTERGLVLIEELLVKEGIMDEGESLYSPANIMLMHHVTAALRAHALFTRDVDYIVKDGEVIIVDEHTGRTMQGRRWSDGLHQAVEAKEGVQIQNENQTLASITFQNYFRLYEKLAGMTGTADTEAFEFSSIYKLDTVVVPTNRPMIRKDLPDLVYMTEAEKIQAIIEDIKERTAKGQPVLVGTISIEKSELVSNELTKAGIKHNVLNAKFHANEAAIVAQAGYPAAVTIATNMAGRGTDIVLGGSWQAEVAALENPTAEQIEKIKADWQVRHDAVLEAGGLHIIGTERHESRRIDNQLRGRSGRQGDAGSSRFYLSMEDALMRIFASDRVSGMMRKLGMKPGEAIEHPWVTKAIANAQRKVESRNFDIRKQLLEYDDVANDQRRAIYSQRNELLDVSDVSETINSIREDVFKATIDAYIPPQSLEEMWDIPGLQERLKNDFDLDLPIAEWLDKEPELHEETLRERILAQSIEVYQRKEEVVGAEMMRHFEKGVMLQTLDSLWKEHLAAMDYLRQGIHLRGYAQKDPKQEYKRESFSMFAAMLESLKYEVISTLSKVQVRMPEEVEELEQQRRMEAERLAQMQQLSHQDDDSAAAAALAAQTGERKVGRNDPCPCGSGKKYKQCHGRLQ
# Sequence of Sialic acid-binding Ig-like lectin 9 (Homo sapiens) (Q9Y336 whole entry): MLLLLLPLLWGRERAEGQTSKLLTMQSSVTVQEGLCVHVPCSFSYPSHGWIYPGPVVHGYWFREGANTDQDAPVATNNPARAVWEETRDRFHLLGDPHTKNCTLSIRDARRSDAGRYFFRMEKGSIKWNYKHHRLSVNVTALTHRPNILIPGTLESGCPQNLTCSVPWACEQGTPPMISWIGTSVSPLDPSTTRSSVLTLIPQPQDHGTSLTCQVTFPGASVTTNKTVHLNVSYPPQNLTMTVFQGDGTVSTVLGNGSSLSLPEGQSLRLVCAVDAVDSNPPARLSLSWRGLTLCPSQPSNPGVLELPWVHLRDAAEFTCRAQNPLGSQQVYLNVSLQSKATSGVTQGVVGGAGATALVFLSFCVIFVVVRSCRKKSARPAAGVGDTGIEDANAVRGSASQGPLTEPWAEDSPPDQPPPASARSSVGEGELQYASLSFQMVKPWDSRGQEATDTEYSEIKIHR
SMILES,Percent Effect [1],Percent Effect [2],Percent Effect [3],Percent Effect [4],Percent Effect (Trypanosoma cruzi),Percent Effect ([5]; 33.3 µM),Percent Effect [6],Percent Effect (N/A),Percent Effect (Homo sapiens),Percent Effect [7],Percent Effect [8],Percent Effect [9],Percent Effect ([5]; 30 µM)
c1cc(OCc2ccc3c(c2)OCO3)ccc1CNC1CC1,7.84%,0%,0.713%,-11.4%,-6.91%,-18.9%,97.3% and 98.3% and 97.4%,85.2% and 85%,14.4%,-2.13%,0%,38.5%,–
COc1ccc(C2SC(C)=Nc3c2c(=O)[nH]n3C2CCCCC2)cc1O (stereo not given),1.71%,17.3%,0.637%,-1.4%,0.786%,-25.2%,15.3%,–,39.9%,43.4%,48.7%,-12.8%,-3.78%
COc1c(CNC2CCc3c(Cl)cccc32)c(C)nn1C (stereo not given),-3.04%,8%,-13.3%,15.4%,7.89%,14.1%,16.2%,–,53.8%,4.92%,16.1%,108%,1.62%
Cc1cc(C(=O)N2C[C@@H](C(=O)O)[C@H](c3ccccc3C)C2)c(C)o1,-6.29%,2.7%,4.96%,-6.42%,-7.92%,-2.23%,11.2%,–,18.7%,1.07%,3.7%,-4.1%,4.87%
CCC(C(=O)NCc1ccncc1)N(c1cccc(C)c1)S(C)(=O)=O (stereo not given),-2.54%,2.67%,0.78%,9.85%,5.16%,9.38%,7.32%,–,18.8%,2.73%,13.6%,-7.66%,10.3%
CC1CCN(S(=O)(=O)c2cccn(CC(=O)N3CCOCC3)c2=O)CC1,-2.79%,9.33%,5.14%,0.129%,-4.91%,-3.7%,7.02%,–,0.032%,1.06%,2.56%,-7.85%,3.78%
COc1ccc(C(=O)N2C[C@@H](C(=O)O)[C@H](c3ccccc3C)C2)c(O)c1,-5.13%,5.41%,-4.36%,32%,1.86%,-0.248%,9.53%,–,-12.1%,6.45%,16.1%,-2.87%,4.87%
Cc1ccc(CN(C)C(=O)CN2CC(n3cccn3)C2)o1,-6.67%,2.63%,17.5%,-1.07%,-1.46%,-4.73%,23.1% and 34.2% and 27.3%,20.4% and 19.7%,22.7%,-2.13%,-2.6%,-1.83%,–
CC1=Nc2c(c(=O)[nH]n2C2CCCC2)C(c2cccc(O)c2)S1 (stereo not given),-2.38%,-1.33%,11.5%,2.03%,1.38%,-1.23%,11.3%,–,36.2%,14.8%,20.5%,0.661%,-1.62%
Cc1cc(NC(=O)N2CCN(c3nc(C)c(C)s3)CC2)no1,-4.08%,-2.7%,8.59%,-1.24%,-4.3%,0.833%,12.8%,–,-8.43%,5.94%,8.54%,-0.744%,3.78%
COc1ccc(-c2nc(CN3CC(n4nc(C)cc4C)C3)no2)cc1,-4.78%,-5.2%,0.251%,-0.396%,-6.79%,17.9%,14.5%,–,15.2%,2.15%,1.24%,1.8%,2.7%
Cc1ccc([C@@H]2CN(S(=O)(=O)c3cccs3)C[C@H]2N(C)C)cc1,-5.74%,2.7%,-3.82%,22.9%,2.25%,-0.744%,0.944%,–,22.4%,3.23%,13.6%,-3.75%,-0.54%
COc1ccc(CN2C[C@@H](N(C)Cc3ccco3)[C@H]3OCCC[C@H]32)cc1,-4.13%,5.33%,8.07%,3.01%,-5.71%,0.699%,11%,–,9.72%,3.19%,8.97%,-3.71%,-8.11%
CN(Cc1ccccn1)C(=O)[C@]12COC[C@H]1CN(Cc1cnn(C)c1)C2,-1.75%,2.67%,0.223%,6.55%,1.16%,-52.5%,3.93%,–,-7.69%,2.08%,7.5%,-8.12%,5.95%
CSCC(=O)N1CCCC1c1noc(C2CC2)n1 (stereo not given),-5.16%,10.7%,-6.47%,12.3%,4.97%,29.2%,-1.92%,–,4.6%,0.546%,11.1%,-16.6%,4.87%
